The campaign covered roughly 190,000 compounds. About 80 (0.04%) were called active. Cut-off read from the data, not from the text of the source: active = inhibition above about 40%. These entries were drawn from the full list.
Molecular target: Bcl-2-like protein 1 (Homo sapiens) (UniProt Q07817)
Test: Bcl-XL/Bim peptide interaction blockers – biochemical, multiplexed, bead flow cytometry, human Bcl-XL, primary screen (AID 1007)
Conditions: Bim peptide-Bcl-XL binding, fluorescence, at 10 µM, hits give high values

Chain of Bcl-2-like protein 1 (Homo sapiens) (Q07817 whole entry, looked up): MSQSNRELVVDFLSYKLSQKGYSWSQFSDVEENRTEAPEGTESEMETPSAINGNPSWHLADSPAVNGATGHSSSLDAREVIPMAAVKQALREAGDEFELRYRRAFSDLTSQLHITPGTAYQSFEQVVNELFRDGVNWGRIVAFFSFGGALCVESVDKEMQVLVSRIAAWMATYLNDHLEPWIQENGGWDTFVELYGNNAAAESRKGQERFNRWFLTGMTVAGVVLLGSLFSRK

inhibition, inactive:
CCN1CCC2(CC1)N=C(c1ccc(F)cc1)C(=S)N2C(=O)c1ccc(C)cc1 -10%, Cc1ccc2c(=O)oc(N(C)C)nc2c1 1%, Cc1cc(C)c(C(N)=O)c(Cl)n1 -2%, CCOC(=O)c1ccc(NC(=O)C2CC(=O)Nc3nc4ccccc4n32)cc1 (stereo not drawn) 2%, CCn1c(N)c(Br)c(=O)[nH]c1=O -2%, C#Cc1ccc([C@@H]2C=C(C(=O)O)O[C@H](OCCCCO)C2)cc1 -4%, CCN(CC)CC1(O)CCN(C(=O)c2ccc(Cl)c(Cl)c2)CC1 0%, CCC(CC)c1nnc(NC(=O)/C=C/c2ccco2)s1 -8%, O=C(NCc1ccco1)C(=O)c1cn(CC(=O)N2CCCCCC2)c2ccccc12 -2%, COc1ccc(CNC(=O)CCCn2nc(C)c([N+](=O)[O-])c2C)cc1 -4%, O=C(N1CCCC1)C12CC3CC(C1)CC(C(=O)N1CCCC1)(C3)C2 -4%, Cc1ccccc1CN(c1ccc(C(=O)NCC2CCCO2)cc1)S(C)(=O)=O (stereo not drawn) -6%, O=C(c1cccc(F)c1)N1CCN(c2ccc([N+](=O)[O-])c3cccnc23)CC1 -4%, COc1cccc(C(=O)N2CCCC(CCC(=O)NCc3ccc(F)c(F)c3)C2)c1 (stereo not drawn) -1%, CCOC(=O)CCCNC(=O)COC(=O)c1cc(Br)c(Br)s1 2%, Cc1ccccc1-c1n[nH]c(=S)n1/N=C/c1ccc(-c2ccccc2Br)o1 -1%, CC1CCCC(C)N1/N=C/c1ccccc1OC(F)F (stereo not drawn) 2%, O=C1NC(c2ccccc2)CCC1(Cl)Cl (stereo not drawn) -5%, O=C(O)CC(SCC(=O)Nc1ccc(Br)cc1)C(=O)O (stereo not drawn) -2%, COc1cc(Cl)c(C)cc1NC(=O)COC(=O)c1cc(SC)ccc1Cl -6%, COC(=O)c1ccccc1SC1CC(=O)N(c2cccc(C)c2)C1=O (stereo not drawn) -2%, Cc1ccc(NC(=O)Nc2nnc(-c3ccncc3)s2)cc1 -2%, OCCn1c(-c2ccccc2)csc1=Nc1ccccc1 -3%, COc1ccccc1N1CCN(/N=C\C(Br)=C\c2ccccc2)CC1 -1%, Cc1nc2c(C(=O)NCc3cccs3)cnn2c(C)c1Cc1ccc(F)cc1 1%, O=C(CN(c1cccc(Cl)c1)S(=O)(=O)c1ccccc1)NN=C1CCCC1 -1%, CC(C)C(=O)Nc1c(O)c2ccccc2[nH]c1=O -4%, Cc1cc(C(=O)CCl)c(C)n1CC1COc2ccccc2O1 (stereo not drawn) 0%, COc1cccc2c(N/N=C/c3ccco3)cc(C)nc12 0%, CCc1ccccc1N1C(=O)C2C3CC(=O)C(c4ccccc43)C2C1=O (stereo not drawn) -2%, Cn1nnnc1-c1cc(Cl)cc(Cl)c1 0%, O=C(Oc1ccccc1Cl)c1ccc(N2CCOCC2)c([N+](=O)[O-])c1 3%, COc1ccc(Nc2nc(N)nc(CSC(=S)N3CCC(C)CC3)n2)cc1 20%, CC1CCN(c2ccc(C(=O)Nc3nnc(C4CC4)s3)cc2[N+](=O)[O-])CC1 -12%, NS(=O)(=O)c1cccc(NC(=O)COC(=O)/C=C/c2ccco2)c1 -2%, N#CC1=C(N)Oc2[nH]c(=S)[nH]c(=O)c2C12C(=O)Nc1ccccc12 (stereo not drawn) -1%, Nc1[nH][nH]c(=O)c1N=Nc1ccc2c(c1)OCO2 0%, Cc1cc[n+](-c2[nH]c(=O)sc2/C=N/NC(=O)c2ccccc2[O-])cc1C -7%, O=C(NCC(O)c1ccc([N+](=O)[O-])cc1)C1CCCCC1 (stereo not drawn) 0%, CCCC(C)C(=O)NCc1ccncc1 (stereo not drawn) 0%, CCOc1ccc(S(=O)(=O)Nc2nccs2)cc1 -2%, CCOC(=O)c1c(C)n(C)c2ccc(OC)c(NS(=O)(=O)CC)c12 -7%, COc1cc(C(=O)NCc2ccc3c(c2)cc(C)n3C)cc(OC)c1OC -2%, O=c1[nH]oc(O)c1-c1ncc(C(F)(F)F)cc1Cl -2%, COc1ccc(CC(=O)N[C@@H](CCSC)c2nc3ccccc3[nH]2)cc1 -5%, Cc1cccc(NC(=S)NC(=O)c2ccc(Br)o2)c1 0%, Cc1c(-c2cccc(Cl)c2)nc2ccccc2c1C(=O)OCC(=O)N(C)C1CCS(=O)(=O)C1 (stereo not drawn) 0%, CCOC(=O)C1=C(C)N=C2c3ccccc3C(=O)C2C1c1ccc(Br)cc1 (stereo not drawn) -6%, Cc1ccc(-c2nn(-c3ccccc3)cc2C(=O)Nc2cccc(S(=O)(=O)N3CCOCC3)c2)cc1 -14%, CN(C)c1ccc(C=NCCc2ccc(S(N)(=O)=O)cc2)cc1 -3%, COc1ccccc1-n1c(C)nc2cc(C(=O)NCc3ccc4c(c3)OCO4)ccc21 -10%, CCOC(=O)c1ccc(N2C(=O)CC(N3CCN(C(=O)c4ccccc4)CC3)C2=O)cc1 (stereo not drawn) -1%, O=[N+]([O-])c1ccc(F)cc1Oc1nc(-c2cccnc2)nc2ccccc12 1%, COc1ccc(/C=N/N=C/c2c[nH]c(=O)c(C#N)c2Nc2ccccc2)cc1 11%, COc1cc(C2OC(c3cc(OC)c(OC)c(OC)c3)C(C)C2C)cc(OC)c1OC (stereo not drawn) -1%, CN(C)CCCCCN(C)Cc1cc2ccccc2o1 -2%, COc1ccc(C(=O)COC(=O)COc2ccc(C)c(C)c2)cc1 -2%, Cc1ccc(S(=O)(=O)N(C)c2ccc(OCC(=O)NC3=NCCS3)cc2)cc1 0%, CC(=O)NC1C(Oc2ccc(C)cc2)OC2COC(c3ccco3)OC2C1O (stereo not drawn) -6%, Cc1ccc(C(=O)C(=S)N2CCOCC2)cc1 -9%, COc1cc(CN2CCNC(=O)C2CC(=O)NCCc2ncccc2C)cc(OC)c1 (stereo not drawn) -3%, C=CCn1c(SCC(=O)CC(=O)OCC)nc2cc(C(=O)N3CCC(C(N)=O)CC3)ccc2c1=O -5%, Cc1ccc(C)c(NC(=O)CCC(=O)N/N=C2/CC(=O)CC(C)(C)C2)c1 0%
